This note sets out measurements from PubChem BioAssay (Tox21).

The nature of assay [1]: qHTS assay for small molecules that induce genotoxicity in human embryonic kidney cells expressing luciferase-tagged ATAD5 (AID 651632). Also: nearly all actives have a fitted effect of over 15% in size. Also: potency is read from the fitted curve at half-maximal effect. In short, it runs like this: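 Quantitative HTS in HEK293T expressing luciferase-tagged ATAD5, whose levels rise upon DNA damage. Exposure ran 16 hr at 37C and 5% CO2, with luminescence read 30 min after Amplite addition at room temperature.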
Background: In qHTS, concentration-response curves come from the screen itself.

The nature of assay [2]: qHTS assay for small molecule agonists of the p53 signaling pathway - cell viability (AID 651633; calls by dose curve;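 also: p53RE-bla HCT reporter cells with a stable beta-lactamase p53 reporter; series mostly up to about 83 µM; % is scaled to controls: 0 for no effect and ±100 for the full control effect; nearly all actives have a fitted effect of over 30% in size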). In short, it runs like this: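 p53RE-bla cells were treated with compound for 16 hours at 37 C. Cytotoxicity was then measured as CellTiter-Glo luminescence after 30 min at room temperature.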
The nature of assay [3]: qHTS assay for small molecules that induce genotoxicity in human embryonic kidney cells expressing luciferase-tagged ATAD5 - cell viability (AID 651634; calls by dose curve; also: nearly all actives have a fitted effect of over 25% in size; also: potency is read from the fitted curve at half-maximal effect). In outline: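 After 15.5 hr incubation with compound at 37C, 5% CO2, HEK293T ATAD5-luciferase cells received CellTiter-Fluor reagent; fluorescence intensity was quantified following 30 min at 37C.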
Assay [4] is described as follows: qHTS assay for small molecule disruptors of the mitochondrial membrane potential - cell viability (AID 720634; calls by dose curve; also: nearly all actives have a fitted effect of over 20% in size; also: potency is read from the fitted curve at half-maximal effect). In outline: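 ATP-based luminescent viability readout (CellTiter-Glo, 30 min, room temperature) in HepG2 cells multiplexed with the m-MPI membrane potential dye; compound exposure lasted 1 hr at 37 C.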
Assay [5] can be described thus: qHTS assay for small molecule disruptors of the mitochondrial membrane potential (AID 720635). Also: potency is read from the fitted curve at half-maximal effect. In outline: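 HepG2 cells exposed to compound 1 hr at 37C, then Mito-MPS dye 30 min. Ratio read of aggregate (540/590 nm) versus monomer (490/535 nm) fluorescence.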
Assay [6] can be described thus: qHTS assay to test for compound auto fluorescence at 590 nm (red) in HepG2 cells (AID 720674). Also: % is scaled to controls: 0 for no effect and ±100 for the full control effect. In outline: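 Seeding: 2,000 HepG2 cells/well, MEM/10% FBS, overnight 37 C. Dosing: compound vs DMSO. Incubation: 1 hr, 37 C, 5% CO2. Read: fluorescence 540 ex/590 em, Rose Bengal sodium as red reference.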
A short description of assay [7]: qHTS assay to test for compound auto fluorescence at 535 nm (green) in HepG2 cells (AID 720675). Also: % is scaled to controls: 0 for no effect and ±100 for the full control effect.
Assay [8] can be described thus: qHTS assay to test for compound auto fluorescence at 460 nm (blue) in HEK293 cells (AID 720678). Also: % is scaled to controls: 0 for no effect and ±100 for the full control effect. In short, it runs like this:
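HEK293 cells (2,000/well, medium with 10% dialyzed FBS) attached 4-5 hr, then exposed to compound overnight at 37C, 5% CO2. Blue fluorescence read at 405/460 nm, with triamterene as reference fluorophore.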

A short description of assay [9]: qHTS assay to test for compound auto fluorescence at 590 nm (red) in HEK293 cells (AID 720679). Also: % is scaled to controls: 0 for no effect and ±100 for the full control effect. In short, it runs like this: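 HEK293 cells (2,000/well, 10% dialyzed FBS) attached 4-5 hr, then dosed with compound or DMSO and incubated overnight at 37C, 5% CO2. Red fluorescence read at 540/590 nm, Rose Bengal sodium as reference fluorophore.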
Assay [10] in a line: qHTS assay to test for compound auto fluorescence at 535 nm (green) in HEK293 cells (AID 720680). Also: % is scaled to controls: 0 for no effect and ±100 for the full control effect.
A short description of assay [11]: qHTS assay to test for compound auto fluorescence at 460 nm (blue) in HEK293 cell free culture (AID 720681). Also: % is scaled to controls: 0 for no effect and ±100 for the full control effect. In short, it runs like this: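 Compounds were added to cell-free DMEM with 10% FBS and fluorescence read directly. The blue channel used 405 nm excitation and 460 nm emission, with triamterene as the reference fluorophore.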
Assay [12] can be described thus: qHTS assay to test for compound auto fluorescence at 590 nm (red) in HEK293 cell free culture (AID 720683). Also: % is scaled to controls: 0 for no effect and ±100 for the full control effect. In outline: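 Cell-free wells of DMEM with 10% FBS received compound, and intrinsic fluorescence was read at excitation/emission 540/590 nm. Values expressed as equivalence to Rose Bengal sodium.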
The nature of assay [13]: qHTS assay to test for compound auto fluorescence at 590 nm (red) in HepG2 cell free culture (AID 720684). Also: % is scaled to controls: 0 for no effect and ±100 for the full control effect. In outline: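 Auto fluorescence equivalency versus Rose Bengal sodium, red channel Ex/Em 540/590 nm; compounds in cell-free MEM/10% FBS; DMSO vehicle control.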
A short description of assay [14]: qHTS assay to test for compound auto fluorescence at 460 nm (blue) in HepG2 cell free culture (AID 720685). Also: % is scaled to controls: 0 for no effect and ±100 for the full control effect. In short, it runs like this: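 Cell-free plates of MEM plus 10% FBS received 23 nL compound or DMSO vehicle; blue-channel (405/460 nm) intensity scored against triamterene as reference fluorophore.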
A short description of assay [15]: qHTS assay to test for compound auto fluorescence at 535 nm (green) in HepG2 cell free culture (AID 720686). Also: % is scaled to controls: 0 for no effect and ±100 for the full control effect.
Assay [16] in a line: qHTS assay to test for compound auto fluorescence at 460 nm (blue) in HepG2 cells (AID 720687). Also: % is scaled to controls: 0 for no effect and ±100 for the full control effect. In outline:
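HepG2 cells in MEM with 10% FBS, attached overnight at 37 C, were exposed to compound or DMSO for 1 hr at 37 C, 5% CO2. Blue fluorescence was read at 405/460 nm, with triamterene as reference fluorophore.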

Assay [17] deals with Glucocorticoid receptor (Homo sapiens) (UniProt P04150). Put plainly: qHTS assay to identify small molecule agonists of the glucocorticoid receptor (GR) signaling pathway (AID 720691; active = well fitted activation curve with a large enough effect in the signal ratio in the repeat runs, not every such curve was filed as active; the % refers to the signal ratio; also: % is scaled to controls: 0 for no effect and ±100 for the full control effect). In short, it runs like this:
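Cells: GR-bla HeLa, endogenous GR with stably integrated GRE-beta-lactamase reporter. Treatment 18 h, 37 C, compounds delivered in DMSO. Detection via LiveBLAzer B/G FRET substrate, 2 h RT, fluorescence intensity.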

Assay [18] shares this target. Put plainly: qHTS assay to identify small molecule antagonists of the glucocorticoid receptor (GR) signaling pathway (AID 720692; active = well fitted inhibition curve with a large enough effect in the signal ratio in the repeat runs, not every such curve was filed as active; the % refers to the signal ratio; also: potency is read from the fitted curve at half-maximal effect). In short, it runs like this: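 Quantitative HTS in antagonist format: HeLa cells expressing endogenous GR and a stably integrated GRE-bla reporter, stimulated with 5 nM dexamethasone (final) alongside test compounds for 18 h.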
Assay [19] in a line: qHTS assay to test for compound auto fluorescence at 535 nm (green) in HEK293 cell free culture (AID 720682). Also: % is scaled to controls: 0 for no effect and ±100 for the full control effect. In short, it runs like this: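 Green-channel intensity (Ex/Em 485/535 nm) was recorded from compound-treated wells containing only DMEM with 10% FBS. Fluorescein provided the equivalency standard.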

A number with no mark means an inactive call. Inconclusive results are not listed. The source made the active and inactive calls. Unless noted, calls follow the shape of the dose curve; as a rule, active = well fitted curve in the direction sought with a large enough effect in the repeat runs; inconclusive = weak or mixed curves; inactive = no such curve, though single readings can be large; an effect the other way counts as inactive or inconclusive.

Chain of Glucocorticoid receptor (Homo sapiens) (P04150 whole entry, looked up): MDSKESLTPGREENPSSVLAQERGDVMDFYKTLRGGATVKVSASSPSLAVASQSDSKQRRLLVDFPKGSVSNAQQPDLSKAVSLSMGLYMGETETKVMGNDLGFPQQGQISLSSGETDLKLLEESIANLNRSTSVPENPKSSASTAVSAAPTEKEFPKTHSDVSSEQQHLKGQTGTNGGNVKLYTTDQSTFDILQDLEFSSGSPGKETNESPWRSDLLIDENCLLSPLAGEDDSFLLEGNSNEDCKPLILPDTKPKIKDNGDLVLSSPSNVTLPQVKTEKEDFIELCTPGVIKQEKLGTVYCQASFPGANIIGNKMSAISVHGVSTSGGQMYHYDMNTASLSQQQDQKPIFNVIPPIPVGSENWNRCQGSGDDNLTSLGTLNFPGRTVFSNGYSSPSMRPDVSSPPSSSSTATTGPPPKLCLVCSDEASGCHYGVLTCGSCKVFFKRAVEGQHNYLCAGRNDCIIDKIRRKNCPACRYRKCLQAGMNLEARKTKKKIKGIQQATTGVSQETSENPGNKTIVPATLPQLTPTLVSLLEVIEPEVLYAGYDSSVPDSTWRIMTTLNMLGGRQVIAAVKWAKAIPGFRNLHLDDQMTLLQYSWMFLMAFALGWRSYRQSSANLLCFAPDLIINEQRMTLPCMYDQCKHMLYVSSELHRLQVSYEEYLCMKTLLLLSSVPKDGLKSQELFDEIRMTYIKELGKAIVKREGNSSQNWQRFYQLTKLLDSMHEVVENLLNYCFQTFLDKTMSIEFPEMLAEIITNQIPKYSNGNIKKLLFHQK

In the case of `O=c1cc(-c2ccccc2)oc2cc(O)cc(O)c12`, the Potency entry in assay [1], in [2], in [3], in [8], in assay [11] and in [14] was “inactive” throughout. Further, the Potency result in assay [16] and in assay [17] was “inactive” each time. Also, the Potency is 30.6 µM (active) in [4], 3.86 µM (active) in [5] and 19.5 µM (active) in [18]. For the same compound, the outcome in assay [6], in assay [7], in [9], in assay [10], in assay [12] and in [13] was inactive. Besides, the compound was classed as inactive in assay [15].

`CN(C)CCC=C1c2ccccc2C=Cc2ccccc21`: the Potency result in assay [1], in assay [2], in assay [3], in [4], in assay [8] and in assay [11] was “inactive” each time. The Potency entry in assay [14], in assay [16] and in assay [17] was “inactive” in each case. Also, the compound was classed as inactive in assay [6], in [7], in assay [9], in assay [10], in assay [12] and in [13]. In addition, in [15], the result was inactive.

As for `CCOc1ccccc1O[C@H](c1ccccc1)[C@H]1CNCCO1`, the Potency entry in [1], in assay [2], in assay [3], in [4], in assay [11] and in assay [14] was “inactive” in each case. Besides, the Potency entry in assay [16], in [17] and in assay [18] was “inactive” in each case. Further, the call in assay [6], in assay [7], in assay [9], in assay [10], in assay [19] and in [12] was inactive. In addition, the call in assay [13] and in assay [15] was inactive.

On to `CN1CCCC(n2nc(Cc3ccc(Cl)cc3)c3ccccc3c2=O)CC1` (stereo unspecified), for which the Potency entry in assay [1], in assay [2], in assay [3], in assay [4], in assay [8] and in assay [11] was “inactive” each time. Also, the Potency result in [16], in assay [17] and in assay [18] was “inactive” throughout. Moreover, the call in assay [6], in assay [7], in assay [9], in [10], in assay [19] and in assay [12] was inactive. The outcome in assay [13] and in assay [15] was inactive.

On to `CN(C(=O)CN(CCO)CC(=O)N(C)C(C)(C)Cc1ccccc1)C(C)(C)Cc1ccccc1`, for which the Potency result in assay [1], in assay [2], in assay [3], in [4], in assay [17] and in [18] was “inactive” throughout. For the same compound, the fluorescence, relative to Rose Bengal in [6] is -0.825% [at 18.6 µM]. Moreover, the fluorescence, % of fluorescein control was -0.0053% [at 18.6 µM] in assay [7] and 0.0894% [at 18.6 µM] in assay [15]. For the same compound, the fluorescence, % of triamterene in [8] was 0.252% [at 18.6 µM]. Besides, the fluorescence, % of fluorescent control was 0.0938% [at 18.6 µM] in assay [9], 0.0268% [at 18.6 µM] in assay [11], 0% [at 18.6 µM] in [12] and 0.0182% [at 18.6 µM] in [16]. The fluorescence, % of fluorescein in assay [10] is 0.0843% [at 18.6 µM]. In [19], the activity change was -0.0126% [at 18.6 µM]. Further, the fluorescence, % of Rose Bengal in assay [13] was 0.844% [at 18.6 µM].

For the compound `O=C1c2ccccc2C(=O)N1CCc1noc(-c2ccc(CN3CCCCCC3)s2)n1`, the Potency entry in assay [1], in assay [2], in assay [3], in assay [4], in assay [8] and in assay [11] was “inactive” each time. The Potency result in assay [14] and in assay [16] was “inactive” each time. The call in assay [6], in [7], in [9], in assay [10], in [12] and in assay [13] was inactive. For the same compound, the compound was classed as inactive in [15].

In the case of `Nc1ccc(N=Nc2ccccc2)c(N)c1`, the Potency in [1] is 2.12 µM (active); in assay [3], 67.1 µM (active); in [4], 47.5 µM (active); in [5], 4.75 µM (active). For the same compound, the Potency entry in assay [2], in assay [8], in assay [11], in assay [16] and in assay [17] was “inactive” each time. For the same compound, the call in assay [6], in assay [7], in [9], in assay [19], in assay [12] and in assay [13] was inactive. The call in [15] was inactive.
